Source: PubChem BioAssay (NCATS)
Inconclusive results are not listed. Entries that show only a call come without a potency. Calls of active or inactive are those of the source. Calls follow the shape of the dose curve; as a rule, active = well fitted inhibition curve with a large enough effect; inconclusive = small, poorly fitted or top-dose-only effect; inactive = flat fitted curve, though single readings scatter.

Target: Glutathione peroxidase 1 (Homo sapiens) (UniProt P07203)
Test: Primary qHTS Assay for Inhibitors of Recombinant Selenoprotein Glutathione Peroxidase 1 (GPX1) (AID 1845191); also: nearly all actives have a fitted effect of over 65% in size
Settings: recombinant GPX1, GR-coupled NADPH fluorescence, 15 min; series mostly up to 48.8 µM
Method in brief: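 NADPH consumption tracked by fluorescence at 340/450 nm between t=0 and t=15 min, room temperature. Final mix: 10 nM GPX1, 100 nM glutathione reductase, 1 mM GSH, 0.5 mM NADPH, 0.5 mM cumene hydroperoxide, 0.01% BSA; 30 min compound–enzyme preincubation.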

Chain of Glutathione peroxidase 1 (Homo sapiens) (P07203 whole entry, looked up): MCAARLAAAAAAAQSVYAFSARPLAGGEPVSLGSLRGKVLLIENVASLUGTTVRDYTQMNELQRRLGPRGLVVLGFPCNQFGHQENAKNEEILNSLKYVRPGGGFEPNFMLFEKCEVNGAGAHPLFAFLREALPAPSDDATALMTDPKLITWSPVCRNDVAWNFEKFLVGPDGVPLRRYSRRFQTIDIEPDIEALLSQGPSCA

Row | Compound | Potency
1 | O=C1c2c(O)cccc2Cc2cccc(O)c21 | inactive
2 | C[C@H](NC(CCc1ccccc1)C(=O)O)C(=O)N1CCC[C@H]1C(=O)O (stereo partly drawn) | inactive
3 | CC1(C)[C@@H]2CC[C@@]1(C)C(=O)C2 | inactive
4 | OC[C@H]1O[C@@H](O[C@@H]2[C@@H](CO)O[C@](O)(CO)[C@H]2O)[C@H](O)[C@@H](O)[C@H]1O | inactive
5 | CC(COc1ccccc1)NC(C)C(O)c1ccc(O)cc1 (stereo not drawn) | inactive
6 | CN(N=O)C(=O)N[C@@H]1[C@@H](O)[C@H](O)[C@@H](CO)O[C@@H]1O | inactive
7 | O=C1NC(=O)[C@@]2(CCOc3ccc(F)cc32)N1 | inactive
8 | Oc1cccc(O)c1 | inactive
9 | CC(=O)Oc1c(C)c(C)c2c(c1C)CC[C@@](C)(CCC[C@H](C)CCC[C@H](C)CCCC(C)C)O2 | inactive
10 | NC(=O)N/N=C/c1ccc([N+](=O)[O-])o1 | inactive
11 | CNCCCC1c2ccccc2C=Cc2ccccc21 | inactive
12 | CCCCCCCCCCCCCCCCCCOCC(O)CO (stereo not drawn) | inactive
13 | CC(=O)OCC(=O)[C@@]1(O)CC[C@H]2[C@@H]3CCC4=CC(=O)CC[C@]4(C)[C@H]3C(=O)C[C@@]21C | inactive
14 | O=c1cc[nH]c(=O)[nH]1 | inactive
15 | NC(=O)c1ncn([C@@H]2O[C@H](CO)[C@@H](O)[C@H]2O)c1N | inactive
16 | N[C@H]1C(O)O[C@H](CO)[C@@H](O)[C@@H]1O (stereo partly drawn) | inactive
17 | C[C@]12C[C@H](O)[C@H]3[C@@H](CCC4=CC(=O)CC[C@@]43C)[C@@H]1CC[C@@H]2C(=O)CO | inactive
18 | CCN(CC)CCNC(=O)c1c(C)[nH]c(/C=C2\C(=O)Nc3ccc(F)cc32)c1C | inactive
